# Results: ChEMBL document CHEMBL3988442, “University of Dundee, Small-Polar-MMV Screening Library” (2021)
# For some of these results: Measured potencies and affinities stand elsewhere.
# Tests used:
# Design in all cases: scale not given: direction of the effect not stated beside the values
# [1] = target: Protein translocase subunit SecA (Escherichia coli (strain K12)) (UniProt P10408); assay: Assay to Identify E. coli SecA ATPase Inhibitors; format: functional; settings: 30 µM
# [2] = target: T1, Ubiquitin-activating enzyme e1, putative (Leishmania donovani (strain BPK282A1)) (UniProt E9BSI1); assay: Leishmania donovani Ubiquitin Activating Enzyme (LdE1); format: functional; settings: 30 µM
# T1 sequence (whole entry): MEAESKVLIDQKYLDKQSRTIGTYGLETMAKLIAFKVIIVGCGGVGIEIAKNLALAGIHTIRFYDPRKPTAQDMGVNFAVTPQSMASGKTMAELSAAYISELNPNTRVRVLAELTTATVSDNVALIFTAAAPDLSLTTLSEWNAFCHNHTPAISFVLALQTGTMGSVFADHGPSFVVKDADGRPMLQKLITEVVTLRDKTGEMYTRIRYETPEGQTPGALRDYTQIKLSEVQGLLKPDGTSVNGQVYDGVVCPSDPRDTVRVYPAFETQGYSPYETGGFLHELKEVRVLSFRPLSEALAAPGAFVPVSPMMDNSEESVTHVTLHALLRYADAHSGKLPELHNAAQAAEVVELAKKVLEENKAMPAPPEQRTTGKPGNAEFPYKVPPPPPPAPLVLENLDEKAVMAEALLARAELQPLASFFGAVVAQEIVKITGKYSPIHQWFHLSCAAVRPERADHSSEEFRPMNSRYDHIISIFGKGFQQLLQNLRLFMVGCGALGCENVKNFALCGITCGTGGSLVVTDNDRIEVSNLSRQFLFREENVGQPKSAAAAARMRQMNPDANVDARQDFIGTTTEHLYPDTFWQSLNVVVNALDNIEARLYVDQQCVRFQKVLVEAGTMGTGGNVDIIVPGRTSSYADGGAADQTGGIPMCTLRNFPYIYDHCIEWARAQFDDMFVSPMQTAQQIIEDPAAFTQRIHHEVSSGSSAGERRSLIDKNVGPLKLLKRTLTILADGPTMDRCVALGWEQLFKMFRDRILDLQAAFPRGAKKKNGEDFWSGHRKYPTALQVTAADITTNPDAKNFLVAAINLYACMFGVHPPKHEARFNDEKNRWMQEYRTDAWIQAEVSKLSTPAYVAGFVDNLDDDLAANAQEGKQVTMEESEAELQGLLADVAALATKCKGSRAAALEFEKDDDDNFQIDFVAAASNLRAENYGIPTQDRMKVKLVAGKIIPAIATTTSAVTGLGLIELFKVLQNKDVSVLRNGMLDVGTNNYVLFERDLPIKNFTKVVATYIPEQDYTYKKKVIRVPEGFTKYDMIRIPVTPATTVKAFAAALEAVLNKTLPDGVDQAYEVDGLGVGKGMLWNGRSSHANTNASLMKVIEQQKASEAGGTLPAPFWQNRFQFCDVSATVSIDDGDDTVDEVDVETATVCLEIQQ
# [3] = target: AMP-activated protein kinase, AMPK (Homo sapiens) (UniProt P54646+O43741+P54619+Q9UGJ0+Q9Y478+Q13131+Q9UGI9); assay: AMP-dependent Kinase enzyme assay. An in vitro enzyme assay that detects ADP turnover that is directly proportional to AMPK activity. This uses naive AMPK that is activated during the assay with MK-8722; format: functional; settings: 30 µM
# [4] = target: Sialic acid-binding Ig-like lectin 9 (Homo sapiens) (UniProt Q9Y336); assay: Hs-Siglec9 ALPHAscreen SOP 20170721; settings: 10 µM
# Trypanosoma cruzi = assay: Trypanosoma cruzi phosphomannomutase and mannose-1-phosphate guanylyltransferase assay; format: functional; settings: 10 µM
# [5] = target: T2, Arginase-2, mitochondrial (Homo sapiens) (UniProt P78540); assay: in vitro enzyme assay to detect the production of urea directly proportional to the activity of Arginase II; format: functional; settings: 33.3 µM; note: in the data most compounds retested in dose-response had high values
# T2 sequence (whole entry): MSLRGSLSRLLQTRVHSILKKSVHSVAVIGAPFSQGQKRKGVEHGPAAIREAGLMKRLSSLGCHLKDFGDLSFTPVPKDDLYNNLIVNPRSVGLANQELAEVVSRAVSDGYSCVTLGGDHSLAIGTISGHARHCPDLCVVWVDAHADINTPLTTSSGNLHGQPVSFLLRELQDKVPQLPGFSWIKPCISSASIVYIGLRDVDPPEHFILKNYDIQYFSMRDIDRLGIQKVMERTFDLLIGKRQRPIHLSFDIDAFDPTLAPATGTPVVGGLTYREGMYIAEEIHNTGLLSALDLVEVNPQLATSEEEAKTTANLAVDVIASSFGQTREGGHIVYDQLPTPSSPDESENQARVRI
# [6] = target: T3, Proteasome subunit beta (Trypanosoma cruzi) (UniProt O96673); assay: Trypanosoma cruzi proteasome chymotrypsin-like activity (TcProtChymo) assay.; note: in the data most compounds retested in dose-response had high values; format: functional; settings: 9.37 µM
# T3 sequence (whole entry): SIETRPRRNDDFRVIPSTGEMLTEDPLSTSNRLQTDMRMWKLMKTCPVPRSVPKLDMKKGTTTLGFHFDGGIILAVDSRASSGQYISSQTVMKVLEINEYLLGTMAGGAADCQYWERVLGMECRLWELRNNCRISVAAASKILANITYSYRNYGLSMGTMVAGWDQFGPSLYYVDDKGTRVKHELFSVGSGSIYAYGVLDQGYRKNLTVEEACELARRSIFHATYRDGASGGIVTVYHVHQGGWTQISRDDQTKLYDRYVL
# Homo sapiens = species on record: Homo sapiens; assay: To identify inhibition of the IFN signalling (Jak-Stat) pathway via expression of an eGFP reporter gene under the control of an IFN-stimulated response element (ISRE) containing MxA promoter.; format: functional; settings: 30 µM
# [7] = target: T4, Tyrosyl-tRNA synthetase, putative (Trypanosoma cruzi (strain CL Brener)) (UniProt Q4DSP6); assay: Trypanosoma cruzi tyrosyl tRNA synthetase (TcYRS) _High Tyrosine SOP; format: functional; settings: 30 µM; note: in the data most compounds retested in dose-response had high values
# T4 sequence (whole entry): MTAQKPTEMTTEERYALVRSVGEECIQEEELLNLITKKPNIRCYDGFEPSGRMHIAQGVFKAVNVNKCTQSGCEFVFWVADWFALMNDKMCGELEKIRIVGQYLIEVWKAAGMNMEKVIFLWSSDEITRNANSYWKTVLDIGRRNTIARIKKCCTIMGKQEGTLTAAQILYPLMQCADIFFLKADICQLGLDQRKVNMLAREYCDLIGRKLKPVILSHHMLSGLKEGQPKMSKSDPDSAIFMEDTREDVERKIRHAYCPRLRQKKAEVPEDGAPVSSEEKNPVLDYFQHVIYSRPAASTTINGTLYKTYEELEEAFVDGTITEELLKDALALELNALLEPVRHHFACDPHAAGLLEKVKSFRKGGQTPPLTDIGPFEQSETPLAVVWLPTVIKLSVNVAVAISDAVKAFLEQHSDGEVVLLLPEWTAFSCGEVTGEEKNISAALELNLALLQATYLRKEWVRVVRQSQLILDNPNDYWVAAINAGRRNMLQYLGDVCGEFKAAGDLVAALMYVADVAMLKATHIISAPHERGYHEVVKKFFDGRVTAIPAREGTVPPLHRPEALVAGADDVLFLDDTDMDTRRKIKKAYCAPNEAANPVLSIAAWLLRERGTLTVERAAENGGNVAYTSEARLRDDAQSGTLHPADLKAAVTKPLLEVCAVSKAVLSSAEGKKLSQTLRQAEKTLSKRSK
# [8] = target: T4, Tyrosyl-tRNA synthetase, putative (Trypanosoma cruzi (strain CL Brener)); assay: Trypanosoma cruzi tyrosyl tRNA synthetase (TcYRS) SOP; format: functional; settings: 30 µM
# [9] = target: Chromo domain-containing protein 1 (Saccharomyces cerevisiae (strain ATCC 204508 / S288c) (Baker's yeast)) (UniProt P32657); assay: ScCHD-1 Enzyme Inhibition Assay; format: functional; settings: 30 µM; note: in the data most compounds retested in dose-response had high values
# Chain of Chromo domain-containing protein 1 (Saccharomyces cerevisiae (strain ATCC 204508 / S288c) (Baker's yeast)) (P32657 whole entry, the tested form may be a part): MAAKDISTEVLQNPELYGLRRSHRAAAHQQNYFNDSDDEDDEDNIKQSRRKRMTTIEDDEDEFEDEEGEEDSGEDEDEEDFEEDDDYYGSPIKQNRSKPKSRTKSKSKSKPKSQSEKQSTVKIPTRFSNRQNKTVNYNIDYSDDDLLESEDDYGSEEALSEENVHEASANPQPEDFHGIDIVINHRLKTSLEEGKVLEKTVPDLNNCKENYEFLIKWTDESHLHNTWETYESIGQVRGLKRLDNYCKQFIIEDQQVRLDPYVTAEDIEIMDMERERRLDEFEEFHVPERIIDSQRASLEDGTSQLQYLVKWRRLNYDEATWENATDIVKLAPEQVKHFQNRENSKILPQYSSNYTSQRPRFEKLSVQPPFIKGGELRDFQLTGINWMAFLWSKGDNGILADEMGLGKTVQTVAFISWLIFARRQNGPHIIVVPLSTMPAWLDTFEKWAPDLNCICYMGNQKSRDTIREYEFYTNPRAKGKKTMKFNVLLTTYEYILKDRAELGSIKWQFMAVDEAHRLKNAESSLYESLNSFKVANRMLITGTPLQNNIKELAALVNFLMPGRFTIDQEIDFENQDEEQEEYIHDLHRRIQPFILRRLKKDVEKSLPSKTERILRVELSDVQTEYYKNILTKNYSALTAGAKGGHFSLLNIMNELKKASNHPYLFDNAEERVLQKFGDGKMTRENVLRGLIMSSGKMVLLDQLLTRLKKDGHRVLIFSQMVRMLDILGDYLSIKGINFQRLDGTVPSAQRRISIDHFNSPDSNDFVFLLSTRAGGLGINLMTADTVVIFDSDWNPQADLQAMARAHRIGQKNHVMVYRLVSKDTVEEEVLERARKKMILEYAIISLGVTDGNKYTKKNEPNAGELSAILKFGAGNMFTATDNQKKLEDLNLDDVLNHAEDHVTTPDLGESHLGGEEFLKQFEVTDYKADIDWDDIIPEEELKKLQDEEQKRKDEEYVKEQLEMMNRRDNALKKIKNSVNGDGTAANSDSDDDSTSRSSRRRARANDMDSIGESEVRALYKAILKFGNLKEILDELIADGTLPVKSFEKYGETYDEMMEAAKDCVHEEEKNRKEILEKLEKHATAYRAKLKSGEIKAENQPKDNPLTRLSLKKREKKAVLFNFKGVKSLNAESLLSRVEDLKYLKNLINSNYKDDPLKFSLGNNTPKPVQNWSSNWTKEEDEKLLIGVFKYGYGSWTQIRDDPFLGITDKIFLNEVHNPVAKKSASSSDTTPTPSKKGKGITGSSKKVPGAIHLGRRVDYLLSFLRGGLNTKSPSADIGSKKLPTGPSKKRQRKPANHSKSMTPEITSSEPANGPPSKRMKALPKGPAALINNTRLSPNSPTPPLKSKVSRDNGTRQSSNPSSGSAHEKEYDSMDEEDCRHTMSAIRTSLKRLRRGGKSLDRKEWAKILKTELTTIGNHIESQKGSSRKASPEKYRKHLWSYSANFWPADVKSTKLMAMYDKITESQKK
# Chain of Protein translocase subunit SecA (Escherichia coli (strain K12)) (P10408 whole entry): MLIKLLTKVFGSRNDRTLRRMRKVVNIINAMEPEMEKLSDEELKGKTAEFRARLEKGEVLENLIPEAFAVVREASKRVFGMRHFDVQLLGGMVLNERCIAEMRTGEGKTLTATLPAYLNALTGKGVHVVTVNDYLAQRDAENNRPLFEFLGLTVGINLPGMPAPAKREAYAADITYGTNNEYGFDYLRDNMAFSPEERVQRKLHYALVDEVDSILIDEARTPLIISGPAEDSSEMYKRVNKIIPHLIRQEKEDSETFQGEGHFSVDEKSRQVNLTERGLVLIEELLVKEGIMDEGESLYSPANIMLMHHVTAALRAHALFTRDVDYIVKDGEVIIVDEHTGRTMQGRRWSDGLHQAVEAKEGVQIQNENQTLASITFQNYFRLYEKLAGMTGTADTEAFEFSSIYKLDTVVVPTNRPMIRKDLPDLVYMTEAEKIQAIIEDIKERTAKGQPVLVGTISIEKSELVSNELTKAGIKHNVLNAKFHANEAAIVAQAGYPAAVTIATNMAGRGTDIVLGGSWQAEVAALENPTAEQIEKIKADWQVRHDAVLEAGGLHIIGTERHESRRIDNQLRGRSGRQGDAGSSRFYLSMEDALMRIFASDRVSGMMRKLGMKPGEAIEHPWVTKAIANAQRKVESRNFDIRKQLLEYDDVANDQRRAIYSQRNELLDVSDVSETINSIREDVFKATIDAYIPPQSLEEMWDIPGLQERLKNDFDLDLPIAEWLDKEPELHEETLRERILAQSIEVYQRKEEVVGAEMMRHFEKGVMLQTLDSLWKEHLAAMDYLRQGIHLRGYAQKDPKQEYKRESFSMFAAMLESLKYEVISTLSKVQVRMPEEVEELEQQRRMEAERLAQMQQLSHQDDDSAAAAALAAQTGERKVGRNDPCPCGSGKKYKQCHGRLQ
# Chain of Sialic acid-binding Ig-like lectin 9 (Homo sapiens) (Q9Y336 whole entry): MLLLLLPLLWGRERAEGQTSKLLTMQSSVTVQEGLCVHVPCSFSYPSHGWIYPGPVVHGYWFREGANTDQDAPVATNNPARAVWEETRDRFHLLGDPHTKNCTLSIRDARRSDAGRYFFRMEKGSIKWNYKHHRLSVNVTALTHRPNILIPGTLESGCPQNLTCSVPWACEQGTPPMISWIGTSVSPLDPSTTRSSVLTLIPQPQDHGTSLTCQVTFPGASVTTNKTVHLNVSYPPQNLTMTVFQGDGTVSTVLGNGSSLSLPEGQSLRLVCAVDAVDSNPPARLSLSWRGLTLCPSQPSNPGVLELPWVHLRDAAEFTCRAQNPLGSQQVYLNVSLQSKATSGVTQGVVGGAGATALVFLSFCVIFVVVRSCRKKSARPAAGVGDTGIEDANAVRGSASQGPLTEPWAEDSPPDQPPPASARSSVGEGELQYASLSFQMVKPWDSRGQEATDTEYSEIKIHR
SMILES,Percent Effect [1] [%],Percent Effect [2] [%],Percent Effect [3] [%],Percent Effect [4] [%],Percent Effect (Trypanosoma cruzi) [%],Percent Effect [5] [%],Percent Effect [6] [%],Percent Effect (Homo sapiens) [%],Percent Effect [7] [%],Percent Effect [8] [%],Percent Effect [9] [%]
COCCC(=O)N1CCc2cc(Cl)cc(Cl)c2C1,-3.86,-44.2,0.226,19.2,1.87,0,14,-16.1,-3.23,-1.24,126
CCn1nc2c(cc1=O)CN(Cc1nc3ccccc3c(=O)[nH]1)CC2,-5.88,5.48,-24.8,-1.63,-1.57,-1.36,18.3,10.3,6.45,10,-4.67
Cc1cnn(CC2CCCN2C(=O)c2cc3ccccc3[nH]c2=O)c1 (stereo not drawn),-8.51,7.79,-12.6,-10,-5.97,-1.9,8.49,15,1.91,7.06,-15.3
O=C(c1cccc2c1OCO2)N1CCCC(n2cccn2)C1 (stereo not drawn),-4.91,2.7,-10.6,1.58,-5.94,-1.2,8.29,10.5,0.493,3.7,-1.47
CN(C)C(=O)CNC(=O)CCn1ncc2c(Cl)cccc21,-5.52,4,2.92,1.65,3.73,-7.57,14.1,16.1,2.12,7.69,-12.3
CCc1nsc(NC2CCCn3nc(CC)nc32)n1 (stereo not drawn),-6.19,8,-4.68,26,7.3,6.25,13.6,0.363,3.83,13.6,-7.22
CC(=O)N1CC(=O)N(c2cnn(C)c2)CC12CCN(Cc1ccsc1)C2 (stereo not drawn),-5.9,2.7,-4.89,3.54,-6.05,-1.25,18.3,13.5,3.96,3.66,-3.49
O=C(NCCc1ccsc1)Nc1cccnc1N1CCCC1,-3.39,26.3,-28.7,0.502,3.64,-2.88,11.2,-10.3,8.37,35.8,-9.48
